Laboratory results as given in PubChem BioAssay (NCI).
The panel holds about 79,000 compounds, 15% with a hit somewhere; the sample as a whole holds those more often. No stated cut-off is given here; in the data, active means growth inhibition above about 70%; inactive means the rest.

Experiments:
[1] = NCI Yeast Anticancer Drug Screen. Data for the rad50 strain (AID 155);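 further: 0% = growth of vehicle-only cultures of the same strain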; conditions: S. cerevisiae rad50 strain growth inhibition; at 50.0 µM; hits give high values
How it was run: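 Vehicle-treated cultures provide the reference for the growth inhibition reported for compound-exposed, repair-deficient yeast.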

[2] = NCI Yeast Anticancer Drug Screen. Data for the mec2-1 strain (AID 157); conditions: S. cerevisiae mec2-1 strain, at 50.0 µM, hits give high values
How it was run: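 Growth inhibition is read against vehicle-treated controls after compound exposure of the mec2-1 yeast strain, which is defective in DNA damage repair or cell cycle control.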

[3] = NCI Yeast Anticancer Drug Screen. Data for the sgs1 mgt1 strain (AID 161);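 further: 0% = growth of cultures given vehicle only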; conditions: S. cerevisiae sgs1 mgt1 strain, at 50.0 µM, hits give high values
How it was run: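 This yeast growth screen uses a strain with defined DNA-repair lesions; compound-treated growth is compared with vehicle-treated growth.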

[4] = NCI Yeast Anticancer Drug Screen. Data for the cln2 rad14 strain (AID 165);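 further: 0% = growth equal to vehicle treated cultures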; conditions: S. cerevisiae cln2 rad14 strain, at 50.0 µM, hits give high values
How it was run: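 Growth inhibition, relative to vehicle-treated controls, is the read-out. The test organism is a yeast strain with defined genetic alterations, cln2 rad14.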

[5] = NCI Yeast Anticancer Drug Screen. Data for the bub3 strain (AID 167); conditions: S. cerevisiae bub3 mutant strain, at 50.0 µM, hits give high values
How it was run: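 Mutant yeast screening strain plus compound; vehicle-treated cultures serve as the 0% inhibition reference.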

[6] = NCI Yeast Anticancer Drug Screen. Data for the mlh1 rad18 strain (AID 175); conditions: S. cerevisiae mlh1 rad18 strain growth inhibition; at 50.0 µM; hits give high values
How it was run: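 Cells of a genetically altered yeast strain, deficient in DNA damage repair, were treated with compound. Their growth was then compared with that of vehicle-treated cultures to give inhibition.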

Measured: growth inhibition

CCCCOC(=O)c1ccc(NC(=O)CCCN(CC)CC)cc1
inactive: [1] 5.5% | [2] -2.3% | [3] 0.85% | [4] 13.2% | [5] 14.4% | [6] -5%

COc1cc(C2=N/C(=C\c3cccc([N+](=O)[O-])c3)C(=O)O2)cc(OC)c1OC
inactive: [1] -0.45% | [2] -7.25% | [3] 11.6% | [4] -8.05% | [5] -0.2% | [6] -22.5%

CC(=O)NC(CCCCN(Cc1ccccc1)C(=O)N(C)N=O)C(=O)NCc1ccccc1 (centres undefined)
inactive: [1] 0.3% | [2] -6.7% | [3] 24.4% | [4] -0.15% | [5] -22.9% | [6] -6.4%

CCCCCCCCCCCCCCCc1ccc([N+](=O)[O-])c(O)c1
inactive: [1] -2.25% | [2] 33.5% | [3] 7.1% | [4] -8.75% | [5] 51.7% | [6] 35.9%

Cc1ccccc1OCC(O)CO (centres undefined)
inactive: [1] 4.2% | [2] -5.9% | [3] -8.7% | [4] 22.2% | [5] -23.4% | [6] -13.6%

NC(Cc1ccc(O)c(O)c1)C(=O)OCc1ccccc1 (centres undefined)
inactive: [1] 67.6% | [2] 60.7% | [3] 68.8% | [4] 58.4% | [5] 38.5% | [6] 65.8%

CCCCCCc1cc2c(C)c(C)c(=O)oc2cc1OCCCOc1cc2oc(=O)c(C)c(C)c2cc1CCCCCC
inactive: [1] -17.9% | [2] -24.9% | [3] -12.5% | [4] 35.5% | [5] -11.8% | [6] -46.3%

Oc1cccc2ccc[n+](CCc3ccccc3)c12
inactive: [1] 1.4% | [2] 9.15% | [3] 8.7% | [4] -13.5% | [5] -5.9% | [6] 31.6%

CC1(c2ccccc2)OCCCO1
inactive: [1] -11.3% | [2] -7.15% | [3] -10.8% | [4] 0.65% | [5] -2.5% | [6] -0.8%

CCNC(=O)C(C(=O)OC)c1ccccc1 (centres undefined)
inactive: [1] 3.7% | [2] -1.5% | [3] 5.3% | [4] -3.45% | [5] 30.8% | [6] 1.2%

CCCc1ccccc1NC(=O)NCCCl
inactive: [1] -1.75% | [2] -2.5% | [3] -0.5% | [4] -30.6% | [5] -12.9% | [6] 5.6%

O=C(O)C(C(=O)O)C(c1ccccc1)c1ccccc1Br (centres undefined)
inactive: [1] 5.15% | [2] 17.1% | [3] 28.1% | [4] -184% | [5] 23.9% | [6] 29.5%

COS(=O)(=O)Cc1ccccc1
inactive: [1] -21.6% | [2] -15% | [3] -16.8% | [4] -19.2% | [5] -12.3% | [6] 8.45%

COC(CCCl)c1ccccc1 (centres undefined)
inactive: [1] 1.2% | [2] -21.2% | [3] -9.8% | [4] 8.25% | [5] -12.7% | [6] 6.9%

O=C(O)c1ccc(N2C(=O)c3ccccc3C2=O)cc1
inactive: [1] -19.1% | [2] 4.8% | [3] 1.95% | [4] -10.1% | [5] -18.3% | [6] 41.9%

Cc1ccnc(C2=C(O)c3ccccc3C2=O)c1
inactive: [1] 20% | [2] 0.1% | [3] -9.75% | [4] 1.15% | [5] -2.8% | [6] 12.8%

N#CC(c1ccccc1)N(CCc1ccccc1)C(=O)c1ccc(C(=O)N(CCc2ccccc2)C(C#N)c2ccccc2)cc1 (centres undefined)
inactive: [1] 15.2% | [2] 26.9% | [3] 7.8% | [4] 13.8% | [5] 6.6% | [6] -11.3%

O=P(c1ccccc1)(c1ccccc1)C(O)c1cccs1 (centres undefined)
inactive: [1] 12.8% | [2] 2% | [3] 17.6% | [4] 15.5% | [5] 24.9% | [6] 18.8%

CC(=O)C1=C(O)C2(O)C(=O)c3c(c(C)c4ccc(C)c(O)c4c3O)CC2C(N)C1=O (centres undefined)
inactive: [1] 9.85% | [2] 38.1% | [3] 14.2% | [4] 11.7% | [5] 19% | [6] 4%

CC(=O)NC(C=O)C(O)C(O)C(O)C(=O)O (centres undefined)
inactive: [1] 21.7% | [2] -11.4% | [3] 2.3% | [4] 23.1% | [5] 8% | [6] 10.5%

CN(C)c1ccc(/C=C(/NC(=O)c2ccccc2)C(N)=O)cc1
inactive: [1] 13.9% | [2] 4.55% | [3] 8.95% | [4] 8.1% | [5] 7.6% | [6] 5.1%

c1ccc2oc(-c3ccc4c(c3)OCO4)nc2c1
inactive: [1] 14.8% | [2] 42.8% | [3] 11.6% | [4] 4.5% | [5] -2.75% | [6] -0.2%

Cc1cn(CCCn2cnc3c(N)ncnc32)c(=O)[nH]c1=O
inactive: [1] -12.7% | [2] -31.6% | [3] -9.55% | [4] -6.6% | [5] -31.4% | [6] -2.9%

NS(=O)(=O)c1ccc(N=Nc2nc3[nH]c(=O)[nH]c(=O)c3[nH]2)cc1
inactive: [1] 22.3% | [2] -9.2% | [3] 3.05% | [4] -4.85% | [5] -7.2% | [6] 18.6%

C=C1c2ccccc2C=NN1c1ccccc1
inactive: [1] 19.4% | [2] 4.35% | [3] 13.2% | [4] 4.25% | [5] -8.75% | [6] 1%

O=C1CSC(c2ccc(Cl)c(Cl)c2)N1c1nncs1 (centres undefined)
inactive: [1] -18.7% | [2] 11.8% | [3] 17.1% | [4] 10.4% | [5] 14.7% | [6] 23.4%

CN(C)c1ccc(-c2nc(N)nc3c2CCCC3)cc1
inactive: [1] -12.7% | [2] -12.2% | [3] -13.3% | [4] 22.4% | [5] -6% | [6] -34.2%

O=S1(=O)CC(N2CCCCC2)C2=C(O1)c1ccccc1N(c1ccccc1)C2 (centres undefined)
inactive: [1] 1.8% | [2] -16.9% | [3] -11.1% | [4] 16.9% | [5] -0.4% | [6] -26.1%

COC1OC2COc3ccccc3OC2C2C1N2C(N)=S (centres undefined)
inactive: [1] 3.4% | [2] 22.5% | [3] 16.7% | [4] 1.65% | [5] 19.4% | [6] 12.9%

CC(=NNC(=S)Nc1ccc(C)cc1)c1cccc(C(C)=NNC(=S)Nc2ccc(C)cc2)n1
inactive: [1] 35.5% | [2] 14.1% | [3] 36.8% | [4] 17.4% | [5] 12.4% | [6] 23.8%

C/C=C/C(=O)N(CC)CC
inactive: [1] 9% | [2] -4.25% | [3] 3.75% | [4] 1.65% | [5] -24.9% | [6] 10.8%

CCOC(=O)c1ccc(N=C2C(=S)N(c3ccc(C(=O)OCC)cc3)C(=N)N2/N=C/c2ccccc2)cc1
inactive: [1] 19.4% | [2] 13.4% | [3] 11.5% | [4] -4.55% | [5] 31.9% | [6] 1.95%

Cc1ccccc1C1CCCCC1OS(C)(=O)=O (centres undefined)
inactive: [1] -6.3% | [2] -1.35% | [3] -15.2% | [4] -7.6% | [5] 7.1% | [6] -11.1%

O=[N+]([O-])c1ccc(Nc2nc3ccccc3s2)cc1
inactive: [1] 6.75% | [2] 11.8% | [3] -24.7% | [4] -21.5% | [5] 5.75% | [6] 15.2%

CCC(CC)c1nc2c([nH]1)c(=O)n(C)c(=O)n2C
inactive: [1] -34% | [2] 8.1% | [3] 5.3% | [4] -32.5% | [5] -7.2% | [6] -10.3%

O=C(/C=C/c1c[nH]c2ccccc12)c1ccccc1[N+](=O)[O-]
inactive: [1] 5.45% | [2] 9.75% | [3] 7.55% | [4] -7.7% | [5] 7.6% | [6] -7%

Cc1ccc(S(=O)(=O)OCCNc2ccc([N+](=O)[O-])cc2[N+](=O)[O-])cc1
inactive: [1] 2% | [2] 6.8% | [3] 6.45% | [4] 11.8% | [5] 2.9% | [6] 7.85%

N#C/C(=C/c1cccc2ccccc12)C(=O)c1ccccc1
inactive: [1] 36.9% | [2] -2.75% | [3] 3.6% | [4] 26.9% | [5] -3.75% | [6] -5.5%

CNC(=O)OCc1nc(SSC(C)(C)C)n(C)c1COC(=O)NC
inactive: [1] 2.65% | [2] -1.5% | [3] 20.3% | [4] 1.9% | [5] 16.2% | [6] -9.4%
